The text below walks through data of PubChem BioAssay AID449762 (Southern Research Specialized Biocontainment Screening …, 2010).

Out of some 330,000 compounds screened, about 1,900 (0.58%) were called active. Roughly 4% stayed inconclusive and do not appear here. Not all results are given here. Results with a measured potency or affinity are listed apart. Unmarked numbers belong to inactive results. Cut-off read from the data, not from the text of the source: inconclusive = inhibition above about 70% without an active follow-up result; inactive = below that.

A short description of the assay: M. tuberculosis growth inhibition, HTS (AID 449762).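 Note: bacterial growth assessed after seven days of incubation.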 The conditions noted are these: M. tuberculosis H37Rv growth inhibition, 7H9 media; at 25 µM; stronger effect = higher value.
As a reminder, the inhibition is the drop in the measured response relative to a control, in per cent. On to `CC(C)C(NC(=O)c1cccs1)C(=O)NC1=NCCS1` (configuration not stated), for which the inhibition is -3.72%.
As to `COc1cc(OC)cc(C(=O)N[C@H](C(=O)Nc2nc3ccc(S(C)(=O)=O)cc3s2)C(C)C)c1`, the inhibition is 10.5%.
For the compound `CCOC(=O)c1sc(NC(=O)c2cc3ccccc3o2)nc1C`, the inhibition is 3.64%.
Under `CCOC(=O)c1csc(NC(=O)c2cc(=O)c3ccccc3o2)n1` stands -0.69%; under `COc1cc(/C=N/Nc2nc(Nc3ccccc3)nc(-n3nc(C)cc3C)n2)cc(OC)c1OC`, 10.6%; under `COc1cccc(/C=N/Nc2nc(N3CCCC3)nc(N3CCCC3)n2)c1O`, 3.67%.
The figure for `COc1ccc(NC(=S)N2CCC(N(C)CCN3CCOCC3)CC2)cc1` is 2.62%; for `COc1ccccc1C(=O)NCCC(=O)N1CCN(c2ccccc2O)CC1` it is 1.15%; for `COc1ccc(-c2csc3ncnc(N4CCN(c5ccccc5Cl)CC4)c23)cc1` it is 50.3%.
The figure for `CCOc1ccccc1N1CCN(c2ncnc3scc(-c4ccc(OC)cc4)c23)CC1` is -0.51%; for `COc1ccc(-c2nc3scc(-c4ccc(OC)c(OC)c4)c3c(=O)o2)cc1` it is 11.9%.
In the case of `COc1ccc(-c2csc3nc(-c4ccccc4F)oc(=O)c23)cc1`, the inhibition is -1.39%.
The figure for `CCN(CC)c1ccc(C2C(C(C)=O)C(=O)CC(C)(O)C2C(C)=O)cc1` (configuration not stated) is -4.35%.
In the case of `C1CN(c2nc3nonc3nc2N2C[C@H]3CC[C@H]2C3)CCS1`, the inhibition is -11%.
Consider `CCNC(=S)N(CCc1c(C)[nH]c2ccccc12)Cc1cccnc1`, for which the inhibition was -3.56%.
The figure for `CN1CCN(C(=O)CCN2C(=O)/C(=C\c3ccccc3F)SC2=S)CC1` is -5.52%; for `COc1ccc(-c2c(C#Cc3ccsc3)c3cc(Br)ccc3n2C)cc1` it is 8.44%; for `COc1ccc(C#Cc2c(-c3ccccc3)n(C)c3ccccc23)cc1` it is 6.76%.
The figure for `COc1cc(CNCCO)cc(Cl)c1OCc1ccccc1Cl` is 1.99%.
Under `COc1cc(CNCc2ccccc2)cc(Cl)c1OC` stands -0.38%.
For `CCN(C(=O)c1cnc2scc(C)n2c1=O)c1ccccc1C`, the inhibition is -2.4%.
Under `COc1ccc(NC(=O)CC(Cc2ccc(Cl)cc2)C(=O)O)cc1` (configuration not stated) stands 1.62%; under `Cc1cccc(C)c1NC(=O)CN(C)C(=O)c1ccccc1Cc1ccccc1`, 2.81%.
Take `Cc1cc(C)n2nc(SCC(=O)NC(=O)c3ccccc3Cl)nc2n1`: the inhibition was 1.71%.
`Cc1nn(-c2ccccc2)c2[nH]c(=O)c(CNCc3ccc4c(c3)OCO4)cc12`: the inhibition is -4.36%.
`CC(C)(C)c1nn(-c2ccccc2)c2[nH]c(=O)c(CNc3ccc4c(c3)OCCO4)cc12`: the inhibition is 52.8%.
With `Cc1ccccc1NC(=O)C1CCN(S(=O)(=O)c2cccc3nonc23)CC1`, the inhibition was 4.17%.
Take `CCC[C@@H]1C[C@@H](C(=O)N[C@H]([C@@H](C)O)[C@H]2O[C@H](SC)[C@H](O)[C@@H](O)C2O)N(C)C1` (some centres not stated): the inhibition was 59.1%.
For the compound `Cc1ccc(NC(=O)[C@@H](CC(C)C)NC(=O)[C@@H]2Cc3ccccc3CN2)cc1`, the inhibition is 2.07%.
Under `CCOC(=O)C(C)Sc1ccc2nnc(CCNS(=O)(=O)c3ccc(C)cc3)n2n1` (configuration not stated) stands 1.94%; under `Cc1cc(C(F)(F)F)cc(NNC(=O)NC(=O)c2ccccc2Cl)n1`, 10.6%.
For `COC(CNS(=O)(=O)c1ccc(S(=O)(=O)NC2CC2)cc1)OC`, the inhibition is 1.93%.
Under `Cc1ccc(S(=O)(=O)NNC(=O)Nc2ccc(Cl)cc2)cc1` stands 0.2%; under `COc1cc(SC)ccc1C(=O)NCCOc1ccc(Cl)cc1`, 64.9%.
In the case of `O=C(Nc1ccc(N2CCN(C(=O)c3ccco3)CC2)cc1)c1ccccc1`, the inhibition was 2.03%.
For the compound `O=C(Nc1ccc(N2CCN(C(=O)c3ccco3)CC2)cc1)c1ccco1`, the inhibition is -1.95%.
Regarding `NC(=O)CC(NC(=O)Cc1ccc(Br)cc1)c1ccc(NCc2ccccn2)c([N+](=O)[O-])c1` (configuration not stated), the inhibition is 3.35%.
Under `O=C(CN1C(=O)S/C(=C/c2cc(Br)cs2)C1=O)N1CCOCC1` stands 5.49%; under `COCCNC(=O)c1ccccc1NC(=O)CCSc1ccccc1`, -2.26%.
In the case of `CCC1CCCCN1Cc1nc2c(c(=O)n(C)c(=O)n2C)n1CCC(C)C` (configuration not stated), the inhibition was -0.27%.
`Cc1cccc(-c2oc3ccccc3c2-c2ccc3c(c2)OCO3)c1`: the inhibition is 52.4%.
The figure for `COc1ccc(-c2c(-c3cccc(C)c3)oc3ccc(-c4ccc5c(c4)OCO5)cc23)cn1` is -1.67%; for `Cc1c(Cl)c([N+](=O)[O-])nn1CCCC(=O)Nc1ccc(Cl)cc1Cl` it is 5.86%; for `CC1=NOC(=O)/C1=C\c1ccc(-c2cccc(Cl)c2)o1` it is 60.5%.
As for `CC1=NOC(=O)/C1=C\c1ccc(-c2ccc(Br)cc2C(=O)O)o1`, the inhibition was -4.04%.
As to `Cc1c(NC(=S)Nc2cccc(Cl)c2)c(=O)n(-c2ccccc2)n1C`, the inhibition is 7%.
As to `Cc1cccc(NC(=O)CN2CCN(C(=O)COc3cccc(Br)c3)CC2)c1C`, the inhibition was 1.13%.
For `CCOC(=O)c1sc(NCCNc2nc(C)c(C(=O)OCC)s2)nc1C`, the inhibition is -6.54%.
The figure for `CCOC(=O)CSc1nnc(N)s1` is -0.59%.
Consider `COc1ccc(NC(=O)CSc2nc(N)c(C(=O)Nc3ccc(N(C)C)cc3)s2)cc1`, for which the inhibition is 15.8%.
The figure for `CCOC(=O)c1sc(SCC(=O)Nc2ccc(N(C)C)cc2)nc1N` is 1.23%; for `COc1cccc(CN(C)CC(=O)Nc2c(C)cccc2C(C)C)c1` it is 1.22%.
Under `O=C(c1csc2ccccc12)N1CCN(c2ccc(Cl)c(Cl)c2)CC1` stands 2.65%.
Turning to `NC(CS(=O)O)C(=O)O` (configuration not stated), the inhibition was 5.82%.
The figure for `N[C@@H](Cc1cc(Br)c(O)c(Br)c1)C(=O)O` is 1.75%; for `N[C@@H](Cc1cc(I)c(O)c(I)c1)C(=O)O` it is -4.28%.
Under `N[C@@H](Cc1ccc(N(CCCl)CCCl)cc1)C(=O)O` stands -2.59%; under `Cc1ccc(C(=O)NCC(=O)OCC(=O)c2ccc(Cl)s2)cc1`, 13.4%.
For the compound `O=C(NC1CCSc2ccccc21)c1cc(S(=O)(=O)N2CCOCC2)ccc1F` (configuration not stated), the inhibition was -1.41%.
The figure for `O=C(NC1CC1)c1cc(=O)c2ccccc2o1` is -13.4%; for `COc1cc2c(cc1Cl)C(=O)C(F)(c1ccccc1)C(=O)N2` (configuration not stated) it is -6.77%.
With `Cc1nnc(SCc2ccc(C(=O)Nc3cc(Cl)ccc3C)cc2)s1`, the inhibition is -1.77%.
Consider `COc1ccc(OC)c(NC(=O)c2ccc(CSc3nnc(C)s3)cc2)c1`, for which the inhibition was 49.4%.
For the compound `CCOc1ccc(NC(=O)CSc2nnc(COc3c(C)cccc3C)o2)cc1`, the inhibition is -12.7%.
Take `COc1cc(NC(=O)Cc2ccccc2)c(C(=O)O)cc1OC`: the inhibition is 5.42%.
Regarding `COc1ccc(-n2nnnc2CNC(=O)C(=O)c2c[nH]c3ccccc23)cc1`, the inhibition was 1.52%.
Under `COc1ccc(-c2c(-c3ccccc3OC)sc3ccccc23)cc1OC` stands 11.5%.
For `CCOC(=O)Cc1cn(C(=O)OC(C)(C)C)c2ccccc12`, the inhibition is -4.41%.
Under `CC(=O)c1ccc(NC(=O)CNCc2cccs2)cc1` stands -3.9%; under `Cc1ccc(NC(=O)CNCc2cccs2)c(Br)c1`, 1%.
Under `CSCCC(NC(=O)c1ccco1)C(=O)NC1CCC(C)CC1` (configuration not stated) stands -5.12%; under `O=S(=O)(c1ccc2c(c1)OCCO2)C1CCC(S(=O)(=O)c2c(F)cccc2F)CC1` (configuration not stated), -1.16%.
Under `CC[n+]1c(/C=C/N(C)c2ccccc2)oc2ccc(Cl)cc21` stands -7.91%.
As for `CC[n+]1c(/C=C/N(C)c2ccccc2)oc2ccc(F)cc21`, the inhibition was -7.16%.
Under `COC(=O)c1ccc(NC(=O)CSc2nnc(C)n2CC2CCCO2)cc1` (configuration not stated) stands -1.12%.
Turning to `CC(OC(=O)c1cccc(NS(C)(=O)=O)c1)C(=O)Nc1ccc2c(c1)OCO2` (configuration not stated), the inhibition was -1.53%.
The figure for `Cc1ccc(-n2c(SCC(=O)N/N=C/c3c(C)nn(-c4ccccc4)c3C)nc3ccccc3c2=O)cc1` is 12%; for `Cc1cc(C(=O)N/N=C/c2c(C)nn(-c3ccccc3)c2C)n[nH]1` it is -1.35%.
Under `Cc1ccc(/C=N/NC(=O)CSc2nc3ccccc3c(=O)n2-c2ccccc2C)s1` stands 6.56%.
For the compound `Cc1nn(-c2ccccc2)c(C)c1/C=N/NC(=O)c1cc(O)cc(O)c1`, the inhibition was 0.86%.
Under `CCCCNC(=O)CSc1nnc(Cc2ccc(Cl)c(Cl)c2)c(=O)[nH]1` stands 4.24%.
Under `O=c1ccc(=O)n2n1CC(O)C2` stands 1.79%; under `Cc1cc(Cl)c(S(=O)(=O)Nc2ccc(S(=O)(=O)N3CCOCC3)cc2)cc1OCC(N)=O`, 5.99%.
Under `CC(C)Cn1c(N)c(C(=O)COC(=O)Cc2cccc(C(F)(F)F)c2)c(=O)n(C)c1=O` stands 3%; under `CCOC(=O)N/N=C(C)/C=C/c1ccccc1`, -3.41%.
For `Cc1ccc(OCC(=O)NCc2cccnc2)cc1`, the inhibition was -0.13%.
Under `CC1CCN(C(=O)c2ccc(CSc3nc4ccncc4n3Cc3ccc(F)cc3)cc2)CC1` stands -5.51%; under `CCCOc1ccc(CC(=O)NCC2(c3ccccc3)CCOCC2)cc1OC`, 5.05%.
Under `Cc1ccc(N(CC(=O)NC2CCCC2)C(=O)CCC(=O)Nc2nccs2)cc1C` stands -7.45%.
The figure for `C=CCNC(=O)CN1CCC(n2nnc3cc(C(F)(F)F)ccc32)CC1` is -4.99%; for `O=C(CN1CCC(n2nnc3ccccc32)CC1)NCc1cccs1` it is -0.03%; for `O=C(CN1C(=O)/C(=C/c2ccccc2)SC1=S)NC1C=CS(=O)(=O)C1` (configuration not stated) it is 2.53%.
